We go through 12 compounds from PubChem BioAssay.

This is one part of the list. Activity calls are given as the source filed them.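 The calls were made as follows, unless noted: active = differentiation response of at least 50%, scaled between solvent and reference control, from cells with both markers; inactive = the rest.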

Test [1] can be described thus: inhibitors of CD8+ T cell-vesicle binding, pilot screen, LFA-1/ICAM-1 modulator project, MLPCN validation set, flow cytometry (AID 2523;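 active = response below a set limit, under 55% cells CD8-positive and vesicle-bound, and CD8 cells' 90th-percentile brightness under 279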;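 as to vesicle binding response: mean PE anti-B7-1 fluorescence of CD8+ cells relative to row control; 100% = QL9-loaded vesicles with DMSO vehicle in the same plate row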). Conditions: 2C mouse CD8+ T cells, at 7 µM, stronger effect = lower value; double positive events: measured here: CD8+/vesicle+ event percentage. A general note: A flow cytometer gives signals particle by particle.
Test [2] has as its target Integrin beta-1 (Homo sapiens) + Integrin alpha-4 (Homo sapiens) (UniProt P13612+P05556). The experiment in a line: inhibition of HUTS-21 binding to VLA-4, pilot screen, VLA-4 allosteric modulator project, U937 cells, HUTS-21 mAb, flow cytometry, validation set (AID 2674;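 active = inhibition above 50%, about 3 SD of the validation set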;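 also: antibody binding induced by the VLA-4 ligand LDV present at three times its Kd; 0% = LDV ligand with antibody and no compound and 100% = antibody without LDV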). The following applies: HUTS-21 LIBS mAb binding, at 6.7 µM, stronger effect = higher value, binding induced by LDV ligand.

The nature of test [3]: superoxide lowering in aged yeast cells, pilot screen, validation compound set (AID 2706;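 active = superoxide response below 65% of plate, a cut near 3 SD across the whole screen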;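 also: yeast exposed to compound for one week at 30 degrees C before staining; 100% = mean of all compound wells on the same plate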). Conditions: S. cerevisiae aging, superoxide DHE fluorescence; at 10 µM, stronger effect = lower value.
For test [4], the target named is Beta-adrenergic receptor kinase 1 (Homo sapiens) (UniProt P25098). The experiment in a line: GRK2 binders displacing RNA aptamer, biochemical, validation, human GRK2, bead flow cytometry (AID 488806;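 active = aptamer binding inhibition above 30%, about 3 SD of noise from non-fluorescent compounds; inactive = inhibition at or below 30%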). The following applies: bead-bound GRK2, FAM-aptamer displacement, at 10 µM, stronger effect = higher value.
Sequence of Beta-adrenergic receptor kinase 1 (Homo sapiens) (P25098 whole entry, looked up): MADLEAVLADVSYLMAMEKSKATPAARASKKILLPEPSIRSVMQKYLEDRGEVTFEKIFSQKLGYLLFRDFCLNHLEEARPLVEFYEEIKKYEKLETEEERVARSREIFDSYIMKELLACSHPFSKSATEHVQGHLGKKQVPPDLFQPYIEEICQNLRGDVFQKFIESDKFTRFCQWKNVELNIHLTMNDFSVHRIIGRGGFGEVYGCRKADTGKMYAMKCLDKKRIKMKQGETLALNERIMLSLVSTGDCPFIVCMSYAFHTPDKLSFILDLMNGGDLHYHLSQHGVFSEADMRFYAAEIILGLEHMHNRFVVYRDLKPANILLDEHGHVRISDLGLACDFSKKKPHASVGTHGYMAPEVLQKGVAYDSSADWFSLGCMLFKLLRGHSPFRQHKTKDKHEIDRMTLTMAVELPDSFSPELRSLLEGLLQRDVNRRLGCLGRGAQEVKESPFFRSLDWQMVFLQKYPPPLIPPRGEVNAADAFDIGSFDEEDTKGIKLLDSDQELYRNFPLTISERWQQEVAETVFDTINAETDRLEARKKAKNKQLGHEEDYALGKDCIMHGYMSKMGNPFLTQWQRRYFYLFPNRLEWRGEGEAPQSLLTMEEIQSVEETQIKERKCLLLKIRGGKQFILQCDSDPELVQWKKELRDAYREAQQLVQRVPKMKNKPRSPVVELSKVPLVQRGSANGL
In test [5] the target is AP-2 complex subunit beta (Homo sapiens) (UniProt P63010). The test can be described thus: inhibitors of arrestin peptide binding to AP2, pilot screen, biochemical, validation set, GST-AP2 beads, flow cytometry (AID 504541;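 active = inhibition above 54%, about 3 SD of non-fluorescent compounds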;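 also: AP2 carries R879A mutation and is captured from E. coli lysate; bead-bound FITC arrestin peptide fluorescence measuring arrestin peptide binding to AP2; 0% = DMSO wells and 100% = excess unlabeled arrestin peptide control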). Conditions: FITC arrestin peptide, at 10 µM, stronger effect = higher value, AP2 beta2 appendage fragment, R879A mutant.
Sequence of AP-2 complex subunit beta (Homo sapiens) (P63010 whole entry, looked up, the tested form may be a part, one chain of several): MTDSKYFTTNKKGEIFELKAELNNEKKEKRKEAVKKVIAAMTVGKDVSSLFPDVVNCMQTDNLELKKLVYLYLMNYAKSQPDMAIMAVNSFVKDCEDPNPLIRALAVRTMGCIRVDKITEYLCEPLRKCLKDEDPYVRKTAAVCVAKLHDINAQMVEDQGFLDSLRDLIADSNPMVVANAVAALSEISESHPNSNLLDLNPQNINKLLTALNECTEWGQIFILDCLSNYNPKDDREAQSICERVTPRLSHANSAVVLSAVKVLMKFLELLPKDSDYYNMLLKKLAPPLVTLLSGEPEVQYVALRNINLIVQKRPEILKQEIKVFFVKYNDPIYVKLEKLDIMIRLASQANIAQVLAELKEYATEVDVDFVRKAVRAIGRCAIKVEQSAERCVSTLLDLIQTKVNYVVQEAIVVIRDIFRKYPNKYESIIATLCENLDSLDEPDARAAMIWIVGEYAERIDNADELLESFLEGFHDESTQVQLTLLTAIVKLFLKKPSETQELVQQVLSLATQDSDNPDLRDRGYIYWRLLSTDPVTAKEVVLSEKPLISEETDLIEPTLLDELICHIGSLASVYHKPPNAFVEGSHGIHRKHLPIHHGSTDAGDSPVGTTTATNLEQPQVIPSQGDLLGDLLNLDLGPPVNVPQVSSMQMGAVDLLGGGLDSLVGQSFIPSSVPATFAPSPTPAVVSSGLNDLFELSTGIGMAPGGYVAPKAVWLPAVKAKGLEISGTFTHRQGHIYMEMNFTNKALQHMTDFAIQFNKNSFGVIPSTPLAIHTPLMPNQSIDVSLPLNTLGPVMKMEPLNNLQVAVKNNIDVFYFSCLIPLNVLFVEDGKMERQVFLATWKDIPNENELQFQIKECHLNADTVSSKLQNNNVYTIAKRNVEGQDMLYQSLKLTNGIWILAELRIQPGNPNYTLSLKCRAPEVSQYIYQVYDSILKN
Test [6] is described as follows: yeast V-ATPase proton transport modulators, S. cerevisiae, pHLuorin, HTS validation (AID 504600; in the data active = response above about 15%;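 also: plate controls were DMSO for no effect and reference compound for full effect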). Conditions: S. cerevisiae pHLuorin cytosolic pH, at 10 µM, stronger effect = higher value.
Test [7] deals with anti-desmoglein-3 scFv antibody binding to human DSG3. The test can be described thus: inhibitors of anti-DSG3 scFv binding to DSG3, pilot screen, biochemical, validation compound set, bead-based, flow cytometry (AID 588368;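 active = binding below the plate cutoff, the plate median minus 3 SD, with a reading above zero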;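 also: signal is the median channel fluorescence of bead-bound GFP antibody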). Conditions: Protein G beads, DSG3-Fc, scFv-GFP binding, at 10 µM, stronger effect = lower value.
Test [8] is described as follows: inhibitors of fungal efflux pumps CDR1, CDR2, MDR1, pilot screen, validation compound set, multiplex, phenotypic (AID 588506;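 active = efflux inhibition above 0.42, the validation set average plus 4 SD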;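 also: Nile Red retained in cells so higher fluorescence means more efflux inhibition; 0 = negative control wells and 1 = enniatin B 25 µM full block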). Conditions: S. cerevisiae pump-expressing triplex, Nile Red efflux flow cytometry; at 10 µM; stronger effect = higher value; the pumps come from Candida albicans.
The target in test [9] is ATP-binding cassette sub-family B member 6 (Homo sapiens) (UniProt Q9NP58). The test can be described thus: ABCB6 transporter inhibitors, pilot screen, K562-ABCB6 cells, flow cytometry, validation set (AID 588550;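 active = inhibition above the screen-wide mean plus 3 SD, about 51%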;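 also: 0% = DMSO wells and 100% = benzethonium chloride 70 µM positive control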). The following applies: K562-ABCB6 porphyrin accumulation, 1 h, at 10 µM, stronger effect = higher value.
Sequence of ATP-binding cassette sub-family B member 6 (Homo sapiens) (Q9NP58 whole entry, looked up): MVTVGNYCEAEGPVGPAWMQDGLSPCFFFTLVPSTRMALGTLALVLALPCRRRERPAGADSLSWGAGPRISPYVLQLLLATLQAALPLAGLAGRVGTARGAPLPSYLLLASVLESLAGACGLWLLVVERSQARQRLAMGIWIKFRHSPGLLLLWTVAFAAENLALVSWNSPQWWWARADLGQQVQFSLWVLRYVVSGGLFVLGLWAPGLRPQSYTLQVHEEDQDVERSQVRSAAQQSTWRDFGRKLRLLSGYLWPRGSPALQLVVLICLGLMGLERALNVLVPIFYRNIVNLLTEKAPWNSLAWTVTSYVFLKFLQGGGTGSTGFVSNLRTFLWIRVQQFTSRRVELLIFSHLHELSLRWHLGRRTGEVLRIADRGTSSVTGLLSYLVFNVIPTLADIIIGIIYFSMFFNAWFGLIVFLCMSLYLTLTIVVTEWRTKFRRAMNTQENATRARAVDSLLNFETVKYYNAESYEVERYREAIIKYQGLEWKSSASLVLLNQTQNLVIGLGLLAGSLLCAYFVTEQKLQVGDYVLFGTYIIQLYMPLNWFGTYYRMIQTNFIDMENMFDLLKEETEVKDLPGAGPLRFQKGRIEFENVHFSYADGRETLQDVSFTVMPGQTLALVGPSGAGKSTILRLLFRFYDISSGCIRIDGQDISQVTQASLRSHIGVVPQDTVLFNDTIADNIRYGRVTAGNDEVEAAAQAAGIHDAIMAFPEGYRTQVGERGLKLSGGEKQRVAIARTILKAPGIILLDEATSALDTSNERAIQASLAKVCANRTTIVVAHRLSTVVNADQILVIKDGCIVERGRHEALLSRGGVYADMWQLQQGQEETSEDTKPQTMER
Test [10] can be described thus: promoters of myeloid differentiation in arrested cells, primary screen, cell-based, GFP/MAC1 double positive, flow cytometry, validation set (AID 588685).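 Also: compound exposure lasts four days before antibody staining and flow analysis; 0% = DMSO wells and 100% = 5 µM fulvestrant positive control.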 Conditions: ER-HoxA9 marrow cells, stronger effect = higher value, normalized: vehicle 0, fulvestrant 100.
Test [11] can be described thus: LAP4-GFP expression modulators in yeast, confirmation, cell-based, second cherry pick, flow cytometry (AID 2621;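 active = GFP signal as percent of the solvent control above about 150%, meaning raised reporter expression, limit read from the data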;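 also: ratio of well median GFP fluorescence to plate DMSO mean so 100% = DMSO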). Conditions: S. cerevisiae LAP4-GFP strain, 3 h, at 10 µM, stronger effect = higher value.
Test [12] in a line: modulators of MEP2-GFP levels in yeast, confirmation, S. cerevisiae, flow cytometry GFP, second cherry picks (AID 2622;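 active = GFP signal above 150% of the solvent control wells, that is a rise of more than half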;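 also: median channel GFP fluorescence of all gated yeast cells per well; ratio of median GFP to plate DMSO average so 100% = DMSO level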). The following applies: S. cerevisiae MEP2-GFP strain, 3 h, at 10 µM, stronger effect = higher value.
Test [13] in a line: RPL19A-GFP modulators in TOR pathway yeast, confirmation, cell-based, S. cerevisiae, flow cytometry, second cherry pick (AID 2623;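 active = under 65% GFP response relative to DMSO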;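 also: median GFP channel fluorescence per well over the all cells gate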). The following applies: S. cerevisiae RPL19A-GFP strain, 3 h, at 10 µM, stronger effect = lower value, 100% means same as DMSO wells.
The nature of test [14]: modulators of CIT2-GFP expression in yeast, confirmation, flow cytometry, second cherry pick, single plex (AID 2624;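 active = GFP response vs DMSO above about 150%, limit read from the data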;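 also: median green fluorescence per well over all gated yeast cells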). The following applies: S. cerevisiae CIT2-GFP strain, 3 h, at 10 µM, stronger effect = higher value, DMSO control wells read 100%.
Test [15] can be described thus: AGP1-GFP expression modulators, hit retest, confirmation, cell-based, flow cytometry, S. cerevisiae, cherry pick set 2 (AID 2643;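 active = over 150 percent of DMSO response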;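 also: median GFP channel fluorescence over all cells without mother daughter split; sample median GFP divided by mean DMSO control so 100% equals DMSO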). Conditions: S. cerevisiae AGP1-GFP strain, 3 h, at 10 µM, stronger effect = higher value.
The nature of test [16]: compound autofluorescence in yeast s288c, dose response, artefact control for yeast TOR pathway GFP screen, s288c strain (AID 2757;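 active = fluorescence span over the dose series, or activity score, above about 33, limit read from the data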;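 also: thousands of bead-calibrated equivalent soluble fluorophore molecules from median cell fluorescence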). The following applies: S. cerevisiae s288c, 520 nm autofluorescence, flow cytometry, 3 h; at 33 µM; stronger effect = higher value; zero means same as solvent-only cells.
The target of test [17] is Beta-2 adrenergic receptor (Homo sapiens) (UniProt P07550). The experiment in a line: beta2AR agonists driving receptor internalization, pilot screen, cell-based, FAP fluorogen, flow cytometry, validation set (AID 504459;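 active = percent response above 42, roughly 3 SD of non-fluorescent test compounds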;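 also: agonist-driven loss of surface beta2AR via internalization measured by FAP dye flow cytometry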). Conditions: Am2.2-beta2AR cells, FAP surface receptor flow cytometry; at 10 µM; stronger effect = higher value.
Sequence of Beta-2 adrenergic receptor (Homo sapiens) (P07550 whole entry, looked up): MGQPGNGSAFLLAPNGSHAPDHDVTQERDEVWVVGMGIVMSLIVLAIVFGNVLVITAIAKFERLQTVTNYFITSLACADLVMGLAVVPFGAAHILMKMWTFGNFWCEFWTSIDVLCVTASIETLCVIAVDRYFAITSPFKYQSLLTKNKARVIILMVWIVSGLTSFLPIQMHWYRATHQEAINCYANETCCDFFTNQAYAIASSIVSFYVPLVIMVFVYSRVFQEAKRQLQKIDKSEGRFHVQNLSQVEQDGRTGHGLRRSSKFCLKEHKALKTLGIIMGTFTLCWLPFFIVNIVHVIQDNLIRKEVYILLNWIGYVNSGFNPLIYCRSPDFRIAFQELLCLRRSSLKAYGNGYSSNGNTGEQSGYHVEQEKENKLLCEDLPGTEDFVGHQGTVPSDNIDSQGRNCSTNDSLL

Sequence of Integrin beta-1 (Homo sapiens) + Integrin alpha-4 (Homo sapiens) (P05556 whole entry, looked up): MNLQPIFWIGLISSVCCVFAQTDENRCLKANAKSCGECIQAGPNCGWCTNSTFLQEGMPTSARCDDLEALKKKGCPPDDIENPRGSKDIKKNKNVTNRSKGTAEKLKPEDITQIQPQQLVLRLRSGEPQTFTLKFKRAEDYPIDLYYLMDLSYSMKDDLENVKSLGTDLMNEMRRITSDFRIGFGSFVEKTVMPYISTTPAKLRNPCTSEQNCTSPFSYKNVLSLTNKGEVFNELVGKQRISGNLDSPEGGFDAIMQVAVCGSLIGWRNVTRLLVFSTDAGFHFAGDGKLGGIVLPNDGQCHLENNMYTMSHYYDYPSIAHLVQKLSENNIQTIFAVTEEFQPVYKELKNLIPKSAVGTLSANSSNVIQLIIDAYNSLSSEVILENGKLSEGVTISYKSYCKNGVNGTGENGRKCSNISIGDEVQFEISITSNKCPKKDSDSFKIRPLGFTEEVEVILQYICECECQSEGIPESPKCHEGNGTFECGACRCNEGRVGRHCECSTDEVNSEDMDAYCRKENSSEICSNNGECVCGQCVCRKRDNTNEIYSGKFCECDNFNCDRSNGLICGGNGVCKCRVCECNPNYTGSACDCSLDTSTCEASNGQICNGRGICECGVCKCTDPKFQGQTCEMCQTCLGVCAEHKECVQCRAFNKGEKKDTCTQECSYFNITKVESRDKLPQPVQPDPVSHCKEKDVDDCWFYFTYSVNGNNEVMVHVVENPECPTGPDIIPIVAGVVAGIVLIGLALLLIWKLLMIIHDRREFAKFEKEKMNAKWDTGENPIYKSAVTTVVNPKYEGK
Sequence of Integrin beta-1 (Homo sapiens) + Integrin alpha-4 (Homo sapiens) (P13612 whole entry, looked up): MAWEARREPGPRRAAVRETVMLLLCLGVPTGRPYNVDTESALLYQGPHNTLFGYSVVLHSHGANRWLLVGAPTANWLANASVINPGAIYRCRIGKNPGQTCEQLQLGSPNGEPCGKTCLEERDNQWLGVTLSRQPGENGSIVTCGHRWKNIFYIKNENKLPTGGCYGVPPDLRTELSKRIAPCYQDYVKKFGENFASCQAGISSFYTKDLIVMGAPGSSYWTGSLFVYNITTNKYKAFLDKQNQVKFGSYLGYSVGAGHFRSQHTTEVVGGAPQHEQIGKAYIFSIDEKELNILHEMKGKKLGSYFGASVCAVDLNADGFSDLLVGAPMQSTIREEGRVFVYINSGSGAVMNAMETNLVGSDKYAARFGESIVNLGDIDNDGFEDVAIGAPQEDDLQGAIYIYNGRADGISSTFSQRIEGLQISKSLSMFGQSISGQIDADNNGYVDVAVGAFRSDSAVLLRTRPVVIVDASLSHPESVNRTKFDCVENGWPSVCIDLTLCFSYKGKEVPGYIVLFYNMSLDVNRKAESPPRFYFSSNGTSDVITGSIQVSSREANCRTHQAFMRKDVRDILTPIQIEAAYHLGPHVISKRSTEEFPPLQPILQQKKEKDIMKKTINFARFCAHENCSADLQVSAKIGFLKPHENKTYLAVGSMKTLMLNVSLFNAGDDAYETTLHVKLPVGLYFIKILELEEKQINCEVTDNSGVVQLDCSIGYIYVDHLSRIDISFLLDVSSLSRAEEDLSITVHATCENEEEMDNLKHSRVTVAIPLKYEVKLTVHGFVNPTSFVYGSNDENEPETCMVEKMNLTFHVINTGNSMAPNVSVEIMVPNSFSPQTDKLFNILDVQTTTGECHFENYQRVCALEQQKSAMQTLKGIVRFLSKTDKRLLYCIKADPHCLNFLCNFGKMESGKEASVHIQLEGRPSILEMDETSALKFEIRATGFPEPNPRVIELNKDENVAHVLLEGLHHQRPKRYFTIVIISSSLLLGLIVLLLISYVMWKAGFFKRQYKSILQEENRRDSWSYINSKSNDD

A word on the inhibition: it is the drop in the measured response relative to a control, in per cent. In test [1], `CC[C@H](CO)NCCN[C@H](CC)CO` yielded a double positive events of 56.6%. For the same compound, in [1], the vesicle binding response is 193% (inactive). Further, the inhibition in [2] is -2.11% (inactive); in [5], -14.5% (inactive); in test [9], 12% (inactive). Besides, in [3], the superoxide response (% of plate) was 112% (inactive). Further, the aptamer binding inhibition in [4] was -2% (inactive). Moreover, the response in test [6] is 2.83% (inactive). In addition, the binding (% of control) in test [7] is 112% (inactive). The efflux inhibition (fraction of control) in test [8] is 0.06 (inactive). In addition, in test [10], the differentiation response is -19.6% (inactive).

`O=C(Nc1nnc(-c2ccc(Cl)cc2)o1)c1ccccc1Br`: the GFP response vs DMSO in test [11] is 174% (active); in test [12], 120% (inactive); in test [13], 99.6% (inactive); in test [14], 133% (inactive). Moreover, the percent response vs DMSO in test [15] is 95.3% (inactive). Besides, the fluorescence change (kMESF span) in test [16] is 0.5 (inactive).

On to `CCN1/C(=C/c2ccc3ccc(C)cc3[n+]2CC)Sc2ccccc21`, for which the GFP response vs DMSO in [11] is 392% (active); in test [12] it was 1240% (active); in test [13], 136% (inactive); in test [14], 1630% (active). Moreover, in test [15], the percent response vs DMSO is 203% (active).

Take `COc1ccc(S(=O)(=O)N2CCN(C(=O)COc3ccc4c(C)cc(=O)oc4c3)CC2)cc1`: the double positive events in test [1] was determined as 90%. In addition, the inhibition was 3.67% (inactive) in [2], -2.78% (inactive) in test [5] and -3% (inactive) in test [9]. The superoxide response (% of plate) in test [3] was 96.9% (inactive). The aptamer binding inhibition in [4] is -1% (inactive). Also, the response in test [17] was 11.5% (inactive); in test [6], 0.22% (inactive). For the same compound, the binding (% of control) in test [7] was 103% (inactive). Moreover, in [8], the efflux inhibition (fraction of control) is 0.3 (inactive). Moreover, in test [10], the differentiation response is 4% (inactive).

As to `CCCCNc1c(-c2cccc(Sc3ccc(OC)cc3)c2)nc2ccccn12`, the GFP response vs DMSO in test [11] is 138% (inactive); in test [12], 129% (inactive); in [13], 92.7% (inactive); in [14], 120% (inactive). Moreover, the percent response vs DMSO in test [15] is 90.6% (inactive).

`CC(C)NC[C@@H](O)c1ccc(O)c(O)c1` had a double positive events in test [1] of 58%. Besides, the vesicle binding response in test [1] is 125% (inactive). Further, the inhibition in test [2] was -27.9% (inactive); in test [5] it was 0.64% (inactive); in test [9], 2% (inactive). Moreover, the superoxide response (% of plate) in [3] was 97.4% (inactive). Also, the response in test [6] was 11.9% (inactive). For the same compound, the binding (% of control) in test [7] is 97.3% (inactive). The efflux inhibition (fraction of control) in test [8] was 0 (inactive). The differentiation response in [10] was -7.5% (inactive).

In the case of `O=C(NCCN1CCOCC1)c1ccc(Cl)cc1`, the double positive events in test [1] amounted to 64.3%. Moreover, in [1], the vesicle binding response was 168% (inactive). Moreover, the inhibition in test [2] was -16% (inactive); in [5], 23.5% (inactive); in [9], 14% (inactive). For the same compound, in [4], the aptamer binding inhibition is -1% (inactive). Besides, the response in test [17] was 15.8% (inactive); in test [6], -22.3% (inactive). In [7], the binding (% of control) was 105% (inactive). Moreover, in test [8], the efflux inhibition (fraction of control) is 1.05 (active). For the same compound, the differentiation response in test [10] was 15.9% (inactive).

In turn, `COC(=O)c1cc(-c2ccc(OC)c(OC)c2)on1` registered a double positive events in test [1] of 64.8%. In [1], the vesicle binding response is 155% (inactive). The inhibition in test [2] is -0.45% (inactive); in test [5] it was 35.3% (inactive); in [9], 0% (inactive). Besides, in [4], the aptamer binding inhibition was -1% (inactive). In addition, the response in test [17] was 17.4% (inactive); in test [6], -27.6% (inactive). Besides, the binding (% of control) in test [7] is 107% (inactive). The efflux inhibition (fraction of control) in [8] was 0.61 (active). In addition, the differentiation response in test [10] was 31.5% (inactive).

Consider `COc1ccc(CCNC(=O)CS(=O)(=O)Cc2nc(-c3ccc(C)cc3)oc2C)cc1OC`, for which the GFP response vs DMSO in test [11] is 103% (inactive); in test [12] it was 99.6% (inactive); in [13] it was 95.5% (inactive); in test [14], 100% (inactive). Besides, in [15], the percent response vs DMSO was 101% (inactive).

In test [1], `CCn1c(=N)c(C(=O)NC)cc2c(=O)n3cccc(C)c3nc21` displayed a double positive events of 55.2%. In test [1], the vesicle binding response is 26.6% (inactive). For the same compound, the inhibition is -8.75% (inactive) in test [2] and 5% (inactive) in [9]. In test [4], the aptamer binding inhibition was 2% (inactive). Also, the response in test [17] is -15.1% (inactive); in [6], -34.5% (inactive). Further, in test [7], the binding (% of control) is 108% (inactive). The efflux inhibition (fraction of control) in [8] was 1.08 (active). In addition, the differentiation response in test [10] was 24.7% (inactive).

As to `COc1ccc2cc(-c3nc4ccccc4n3C)c(=O)oc2c1`, in test [1], the double positive events amounted to 65.4%. Besides, in test [1], the vesicle binding response was 147% (inactive). Also, the inhibition was -9.79% (inactive) in test [2] and 7% (inactive) in [9]. The aptamer binding inhibition in [4] was 1% (inactive). Moreover, the response in test [17] was -16.5% (inactive); in [6] it was -29.1% (inactive). Also, the binding (% of control) in [7] was 95.5% (inactive). The efflux inhibition (fraction of control) in [8] was -0.2 (inactive). The differentiation response in test [10] is 17.8% (inactive).

Regarding `CCCn1nc(C(=O)NNC(=O)CCOc2ccccc2OCC)c2ccccc2c1=O`, the GFP response vs DMSO in [11] was 102% (inactive); in test [12], 97.8% (inactive); in test [13], 102% (inactive); in test [14] it was 121% (inactive). Moreover, the percent response vs DMSO in test [15] is 99% (inactive).
